Source: PubChem BioAssay AID1159580 (chemical genetic matrix, 2015)
The whole screen tested about 5,500 compounds, of which about 2,000 (36%) were called active. Inconclusive results (about 18%) are left out. The list shows a part of the results. Values without a mark were called inactive. Cut-off read from the data, not from the text of the source: active = normalized growth mostly below about 0.91 (no sharp cut-off); inconclusive = no clear call, values can overlap the other calls; inactive = mostly above about 0.92.

Assay: chemical genetic growth profiling, strain panel (AID 1159580);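 note: tested at 20 µM; growth read once vehicle control cultures reached saturation at 30 °C; 1 = growth at the plate median or of vehicle wells; lower values mean less growth of the strain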
Conditions: S. cerevisiae deletion strains, growth OD
[1] = locus YAL013W, strain DEP1, hits give low values
[2] = locus YDR150W, strain NUM1, hits give low values
[3] = locus YHR030C, strain SLT2, hits give low values
[4] = locus YNL128W, strain TEP1, hits give low values
[5] = locus YNL153C, strain GIM3, hits give low values
[6] = locus YPL055C, strain LGE1, hits give low values

NC(=O)c1ccccc1N1CCCCC1
normalized growth [1]: 1.01
normalized growth (locus YBR229C, strain ROT2, hits give low values): 0.986
normalized growth (locus YDL101C, strain DUN1, hits give low values): 0.949
normalized growth [2]: 0.912
normalized growth (locus YEL061C, strain CIN8, hits give low values): 1.02
normalized growth (locus YGR078C, strain PAC10, hits give low values): 0.997
normalized growth [3]: 0.986
normalized growth (locus YHR087W, strain rtc3, hits give low values): 1.05
normalized growth (locus YJL187C, strain SWE1, hits give low values): 1.02
normalized growth (locus YJR043C, strain POL32, hits give low values): 0.99
normalized growth (locus YJR075W, strain HOC1, hits give low values): 0.965
normalized growth (locus YKL190W, strain CNB1, hits give low values): 1.01
normalized growth (locus YLR039C, strain RIC1, hits give low values): 1.02
normalized growth (locus YLR058C, strain SHM2 (second series), hits give low values): 1.02
normalized growth (locus YLR085C, strain ARP6, hits give low values): 1.06
normalized growth (locus YLR262C, strain YPT6, hits give low values): 1.02
normalized growth (locus YML094W, strain GIM5, hits give low values): 1.02
normalized growth (locus YMR219W, strain ESC1, hits give low values): 0.997
normalized growth (locus YMR263W, strain SAP30, hits give low values): 0.941
normalized growth [4]: 0.996
normalized growth [5]: 0.993
normalized growth (locus YNL298W, strain CLA4 (second series), hits give low values): 0.991
normalized growth (locus YNL322C, strain KRE1, hits give low values): 0.994
normalized growth (locus YNR030W, strain Alg12, hits give low values): 1
normalized growth (locus YOL006C, strain TOP1, hits give low values): 0.991
normalized growth [6]: 0.998
normalized growth (locus YPL241C, strain CIN2, hits give low values): 0.994
normalized growth (locus YPR135W, strain CTF4, hits give low values): 0.907

CC(C)(C)c1ccc(C(O)CCCN2CCC(C(O)(c3ccccc3)c3ccccc3)CC2)cc1 (stereo not given)
normalized growth [1]: 0.984
normalized growth (locus YAL040C, strain CLN3, hits give low values): 0.991
normalized growth (locus YCL061C, strain MRC1 (second series), hits give low values): 1
normalized growth [2]: 1.01
normalized growth (locus YDR363W, strain ESC2, hits give low values): 1
normalized growth (locus YER002W, strain NOP16, hits give low values): 1.22 [resistant] (active)
normalized growth (locus YGR229C, strain SMI1, hits give low values): 0.936
normalized growth [3]: 0.952
normalized growth (locus YHR079C, strain IRE1, hits give low values): 0.941
normalized growth (locus YJL095W, strain BCK1, hits give low values): 0.973
normalized growth (locus YJR066W, strain TOR1, hits give low values): 0.972
normalized growth (locus YLR113W, strain HOG1, hits give low values): 0.978
normalized growth (locus YMR307W, strain GAS1, hits give low values): 1.01
normalized growth [4]: 1.09
normalized growth [5]: 1.01
normalized growth (locus YNL175C, strain NOP13, hits give low values): 1.25 [resistant] (active)
normalized growth (locus YNL183C, strain NPR1, hits give low values): 0.936
normalized growth (locus YNL197C, strain WHI3, hits give low values): 1.15 [resistant] (active)
normalized growth (locus YOR083W, strain WHI5 (second series), hits give low values): 1.05
normalized growth (locus YOR231W, strain MKK1, hits give low values): 0.966
normalized growth [6]: 0.978
normalized growth (locus YPL256C, strain CLN2, hits give low values): 0.955
